Source: PubChem BioAssay AID1159580 (chemical genetic matrix, 2015)
Values joined by “and” are separate entries in the source; they are usually repeats but may differ in a detail not shown here. Equal entries are not always repeated. Screen size: about 5,500 compounds; about 2,000 (36%) were called active. Not shown: some 18% with an inconclusive outcome. No stated cut-off is given here; in the data, active means normalized growth mostly below about 0.91 (no sharp cut-off); inconclusive means no clear call, values can overlap the other calls; inactive means mostly above about 0.92. The list shows a part of the results.

Test: chemical genetic growth profiling, strain panel (AID 1159580);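 further: tested at 20 µM; growth read once vehicle control cultures reached saturation at 30 °C; 1 = growth at the plate median or of vehicle wells; lower values mean less growth of the strain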
Conditions: S. cerevisiae deletion strains, growth OD
[1] = locus YAL013W, strain DEP1, active compounds read low
[2] = locus YBR229C, strain ROT2, active compounds read low
[3] = locus YDL101C, strain DUN1, active compounds read low
[4] = locus YDR150W, strain NUM1, active compounds read low
[5] = locus YEL061C, strain CIN8, active compounds read low
[6] = locus YHR030C, strain SLT2, active compounds read low
[7] = locus YJL187C, strain SWE1, active compounds read low
[8] = locus YJR043C, strain POL32, active compounds read low
[9] = locus YJR075W, strain HOC1, active compounds read low
[10] = locus YLR039C, strain RIC1, active compounds read low
[11] = locus YLR262C, strain YPT6, active compounds read low
[12] = locus YMR263W, strain SAP30, active compounds read low

Measured: normalized growth

Cc1ccc2c(c1)N(CCO)C(C)(C)CC2C (centres undefined)
inactive: [1] 1 | [2] 0.997 | [3] 0.97 | [4] 0.909 | [5] 1.03 | locus YGR078C, strain PAC10, active compounds read low 0.986 | [6] 0.982 | locus YHR087W, strain rtc3, active compounds read low 0.961 | [7] 1 | [8] 0.98 | [9] 0.975 | [10] 0.969 | locus YLR058C, strain SHM2 (second series), active compounds read low 0.988 | locus YLR085C, strain ARP6, active compounds read low 1.03 | [11] 0.955 | locus YML094W, strain GIM5, active compounds read low 0.993 | locus YMR219W, strain ESC1, active compounds read low 0.987 | [12] 0.997 | locus YNL153C, strain GIM3, active compounds read low 1 | locus YNL298W, strain CLA4 (second series), active compounds read low 1.04 | locus YNL322C, strain KRE1, active compounds read low 1 | locus YNR030W, strain Alg12, active compounds read low 0.986 | locus YOL006C, strain TOP1, active compounds read low 1.02 | locus YPL055C, strain LGE1, active compounds read low 0.962 | locus YPL241C, strain CIN2, active compounds read low 0.998 | locus YPR135W, strain CTF4, active compounds read low 0.953

COc1cc(OC)c(OC)cc1C=O
inactive: [1] 0.991 | locus YAL021C, strain ccr4, active compounds read low 1.01 | locus YAL026C, strain drs2, active compounds read low 1 | locus YAL030W, strain snc1, active compounds read low 0.998 | locus YBL061C, strain skt5, active compounds read low 0.991 | locus YBR009C, strain hhf1, active compounds read low 0.993 | locus YBR021W, strain FUR4, active compounds read low 1.03 | locus YBR023C, strain chs3, active compounds read low 0.991 | locus YBR171W, strain sec66, active compounds read low 0.991 | [2] 1.01 | locus YBR231C, strain swc5, active compounds read low 0.998 | locus YBR279W, strain paf1, active compounds read low 0.997 | locus YCL011C, strain gbp2, active compounds read low 1 | locus YCL016C, strain dcc1, active compounds read low 0.995 | locus YCL029C, strain bik1, active compounds read low 0.972 | locus YCL061C, strain MRC1, active compounds read low 0.996 | locus YCL069W, strain vba3, active compounds read low 0.999 | locus YCR088W, strain abp1, active compounds read low 0.999 | locus YDL005C, strain med2, active compounds read low 0.985 | locus YDL035C, strain GPR1, active compounds read low 1.01 | locus YDL040C, strain nat1, active compounds read low 0.998 | locus YDL074C, strain BRE1, active compounds read low 1 | [3] 1.02 | locus YDL185W, strain tfp1, active compounds read low 0.94 | locus YDL192W, strain arf1, active compounds read low 0.997 | locus YDR001C, strain nth1, active compounds read low 0.999 | locus YDR069C, strain doa4, active compounds read low 0.991 | locus YDR101C, strain arx1, active compounds read low 0.989 | locus YDR137W, strain rgp1, active compounds read low 0.973 | [4] 0.991 | locus YDR159W, strain sac3, active compounds read low 1 | locus YDR162C, strain NBP2, active compounds read low 1.06 | locus YDR195W, strain ref2 1.01 | locus YDR297W, strain sur2, active compounds read low 0.989 | locus YDR318W, strain mcm21, active compounds read low 0.994 | locus YDR334W, strain swr1, active compounds read low 0.987 | locus YDR335W, strain msn5, active compounds read low 1 | locus YDR388W, active compounds read low 0.988 | locus YDR392W, strain spt3, active compounds read low 0.999 | locus YDR502C, strain sam2, active compounds read low 0.995 | locus YEL003W, strain gim4, active compounds read low 0.999 | locus YEL037C, strain rad23, active compounds read low 1 | locus YEL061C, strain CIN8 (second series), active compounds read low 1 | [5] 1.01 | locus YER015W, strain faa2, active compounds read low 0.997 | locus YER016W, strain bim1, active compounds read low 0.994 | locus YER110C, active compounds read low 0.968 | locus YER111C, strain swi4, active compounds read low 1 | locus YER155C, strain BEM2 (second series), active compounds read low 1 | locus YER155C, strain BEM2, active compounds read low 0.991 | locus YER167W, strain BCK2, active compounds read low 1.02 | locus YFR010W, strain ubp6, active compounds read low 0.999 | locus YGL078C, strain dbp3, active compounds read low 0.986 | locus YGL086W, strain mad1, active compounds read low 0.984 | locus YGL167C, strain pmr1, active compounds read low 1 | locus YGL173C, strain kem1, active compounds read low 0.997 | locus YGL227W, strain vid30, active compounds read low 0.992 | locus YGL240W, strain doc1, active compounds read low 1.02 | locus YGL248W, strain PDE1, active compounds read low 1.06 | locus YGL253W, strain hxk2, active compounds read low 0.992 | locus YGR135W, strain pre9, active compounds read low 1.03 | locus YGR252W, strain gcn5, active compounds read low 1.08 | locus YHR013C, strain ard1, active compounds read low 1.02 | locus YHR027C, strain rpn1, active compounds read low 0.994 | [6] 0.994 and 0.979 | locus YHR079C, strain IRE1 (second series), active compounds read low 0.987 | locus YHR079C, strain IRE1, active compounds read low 0.996 | locus YHR094C, strain hxt1, active compounds read low 1 | locus YHR129C, strain ARP1, active compounds read low 1.02 | locus YHR142W, strain chs7, active compounds read low 0.998 | locus YHR200W, strain rpn10, active compounds read low 0.978 | locus YIL066C, strain RNR3, active compounds read low 1.04 | locus YIL073C, strain SPO22, active compounds read low 0.955 | locus YIL125W, strain kgd1, active compounds read low 0.998 | locus YIR030C, strain dcg1, active compounds read low 0.99 | locus YJL092W, strain hpr5, active compounds read low 0.995 | locus YJL095W, strain BCK1 (second series), active compounds read low 0.99 | locus YJL095W, strain BCK1, active compounds read low 1.09 and 0.989 | locus YJL115W, strain asf1, active compounds read low 1 | locus YJL129C, strain trk1, active compounds read low 1 | locus YJL134W, strain LCB3, active compounds read low 0.987 | locus YJL154C, strain vps35, active compounds read low 0.995 | locus YJL164C, strain tpk1, active compounds read low 1 | locus YJL166W, strain qcr8, active compounds read low 1.01 | locus YJL168C, strain set2, active compounds read low 0.991 | locus YJL187C, strain SWE1 (second series), active compounds read low 1.04 | [7] 0.991 | [8] 0.986 | locus YJR066W, strain TOR1, active compounds read low 0.916 | [9] 1.01 | locus YKL009W, strain mrt4, active compounds read low 0.972 | locus YKL068W, active compounds read low 0.985 | locus YKL085W, strain MDH1 (second series), active compounds read low 0.988 | locus YKL085W, strain MDH1, active compounds read low 0.988 | locus YKL160W, strain elf1, active compounds read low 1 | locus YKR001C, strain vps1, active compounds read low 1.02 | locus YKR026C, strain gcn3, active compounds read low 0.994 | locus YKR091W, strain srl3, active compounds read low 0.997 | locus YLL001W, strain dnm1, active compounds read low 1.01 | locus YLL026W, active compounds read low 0.99 | locus YLL041C, strain sdh2, active compounds read low 0.996 | locus YLR027C, strain aat2, active compounds read low 1.01 | [10] 0.989 | locus YLR058C, strain SHM2, active compounds read low 1.03 | locus YLR102C, strain apc9, active compounds read low 0.971 | locus YLR113W, strain HOG1, active compounds read low 1.01 | locus YLR221C, strain rsa3, active compounds read low 0.992 | locus YLR258W, strain gsy2, active compounds read low 1 | locus YLR262C, strain YPT6 (second series), active compounds read low 0.985 | [11] 1.02 | locus YLR268W, strain sec22, active compounds read low 0.97 | locus YLR320W, strain mms22, active compounds read low 0.995 | locus YLR330W, strain CHS5, active compounds read low 1.01 | locus YLR342W, strain FKS1 (second series), active compounds read low 1.05 | locus YLR342W, strain FKS1, active compounds read low 0.997 | locus YLR357W, strain rsc2, active compounds read low 0.957 | locus YLR370C, strain arc18, active compounds read low 0.997 | locus YLR371W, strain rom2, active compounds read low 0.993 | locus YLR384C, strain iki3, active compounds read low 1.01 | locus YLR418C, strain cdc73, active compounds read low 1.02 | locus YML016C, strain PPZ1, active compounds read low 1.01 | locus YML032C, strain rad52, active compounds read low 1.04 | locus YML120C, strain ndi1, active compounds read low 0.999 | locus YML124C, strain tub3, active compounds read low 0.984 | locus YMR058W, strain fet3, active compounds read low 1 | locus YMR078C, strain ctf18, active compounds read low 0.982 | locus YMR125W, strain sto1, active compounds read low 0.991 | locus YMR129W, active compounds read low 0.989 | locus YMR205C, strain PFK2, active compounds read low 1 | locus YMR223W, strain ubp8, active compounds read low 1 | locus YMR231W, strain pep5, active compounds read low 0.989 | [12] 1.01 | locus YMR307W, strain GAS1, active compounds read low 1.09 | locus YNL067W, strain RPL9B, active compounds read low 1.04 | locus YNL071W, strain lat1, active compounds read low 1 | locus YNL183C, strain NPR1, active compounds read low 0.946 | locus YNL209W, strain ssb2, active compounds read low 0.996 | locus YNL233W, strain BNI4, active compounds read low 1.06 | locus YNL248C, strain rpa49, active compounds read low 1 | locus YNL250W, strain rad50, active compounds read low 0.964 | locus YNL271C, strain bni1, active compounds read low 0.982 | locus YNL298W, strain CLA4, active compounds read low 0.987 | locus YNL307C, strain MCK1, active compounds read low 0.999 | locus YNL322C, strain KRE1 (second series), active compounds read low 1 | locus YNR049C, strain mso1, active compounds read low 0.992 | locus YNR052C, strain pop2, active compounds read low 0.995 | locus YOL012C, strain htz1 2.03 | locus YOL147C, strain pex11, active compounds read low 1 | locus YOR001W, strain rrp6, active compounds read low 0.998 | locus YOR061W, strain CKA2, active compounds read low 1.01 | locus YOR069W, strain VPS5, active compounds read low 0.989 | locus YOR070C, strain gyp1, active compounds read low 0.979 | locus YOR080W, strain dia2, active compounds read low 0.987 | locus YOR083W, strain WHI5, active compounds read low 1 | locus YOR106W, strain vam3, active compounds read low 1.01 | locus YOR136W, strain idh2, active compounds read low 0.981 | locus YOR144C, strain elg1, active compounds read low 1 | locus YOR184W, strain ser1, active compounds read low 0.993 | locus YOR231W, strain MKK1, active compounds read low 1 | locus YOR265W, strain rbl2, active compounds read low 0.993 | locus YOR270C, strain vph1, active compounds read low 1.01 | locus YOR290C, strain snf2, active compounds read low 1 | locus YOR316C, strain cot1, active compounds read low 0.99 | locus YPL051W, strain arl3, active compounds read low 0.992 | locus YPL078C, strain atp4, active compounds read low 1 | locus YPL106C, strain sse1, active compounds read low 0.958 | locus YPL240C, strain hsp82, active compounds read low 0.992 | locus YPL256C, strain CLN2, active compounds read low 0.976 | locus YPR119W, strain clb2, active compounds read low 0.974 | locus YPR141C, strain kar3, active compounds read low 0.975 | locus YPR163C, strain tif3, active compounds read low 0.981 | locus YPR167C, strain met16, active compounds read low 0.971 | strain wtn01, active compounds read low 0.978
